Among the data in the antibiotic and cytotoxicity screens of Wong et al. (2023) are cytotoxicity call values, retold here.

The whole screen tested about 39,000 compounds, of which about 3,300 (8.5%) were called active. What follows is part of a selection rich in actives, with near analogues and random picks from the rest.

The subject of this test is HepG2. The test is described as follows: cytotoxicity call (relative viability < 0.9). Particulars: 10 µM.
In the case of `O=S1(=O)[C@@H]2C[C@H]3C=CC2(CN1C1CC1)O3`, the cytotoxicity call was “inactive”.

Consider `C[C@H]1CN([C@@H](C)CO)C(=O)c2cc(NC(=O)c3ccncc3)ccc2O[C@@H]1CN(C)S(=O)(=O)c1cccs1`, for which the cytotoxicity call was “inactive”.

For the compound `C[C@@H]1CN([C@@H](C)CO)C(=O)c2cccc(NC(=O)c3ccncc3)c2O[C@H]1CN(C)Cc1ccc2c(c1)OCO2`, the cytotoxicity call was “inactive”.

Consider `COc1ccc(S(=O)(=O)N(C)C[C@H]2OCCCC[C@@H](C)Oc3ccc(NC(=O)Nc4cccc5ccccc45)cc3C(=O)N([C@H](C)CO)C[C@H]2C)cc1`, for which the cytotoxicity call is “inactive”.

In the case of `C[C@H]1CN([C@@H](C)CO)C(=O)Cc2cc(NC(=O)Nc3ccc(C(F)(F)F)cc3)ccc2O[C@H]1CN(C)Cc1ccc2c(c1)OCO2`, the cytotoxicity call is “inactive”.

Turning to `C[C@@H]1CN([C@H](C)CO)C(=O)c2cc(NS(=O)(=O)c3ccc(F)cc3)ccc2O[C@@H]1CN(C)Cc1ccc(Oc2ccccc2)cc1`, the cytotoxicity call was “active”.

For `COc1cc2c(cc1OC)CN(C(=O)[C@H]1[C@@H]3C(=O)O[C@@H](c4ccccc4)[C@@H](c4ccccc4)N3[C@@H](c3ccccc3OCCO)[C@]13C(=O)Nc1ccc(C#CC4=CCCCC4)cc13)CC2`, the cytotoxicity call is “inactive”.

For the compound `Cc1noc(C)c1S(=O)(=O)Nc1ccc2c(c1)C(=O)N([C@H](C)CO)C[C@@H](C)[C@H](CN(C)S(=O)(=O)c1ccccc1)O2`, the cytotoxicity call is “inactive”.

Consider `C[C@H](CO)N1C[C@H](C)[C@@H](CN(C)S(=O)(=O)c2ccc(Cl)cc2)Oc2ccc(N(C)C)cc2CC1=O`, for which the cytotoxicity call is “inactive”.

On to `C[C@@H]1CN([C@@H](C)CO)C(=O)Cc2cc(NC(=O)Nc3ccc(F)cc3)ccc2O[C@H]1CN(C)Cc1ccc(C(F)(F)F)cc1`, for which the cytotoxicity call is “active”.

Turning to `Cc1noc(C)c1NC(=O)Nc1ccc2c(c1)C(=O)N([C@@H](C)CO)C[C@@H](C)[C@H](CN(C)S(=O)(=O)c1cccs1)OCCCC[C@@H](C)O2`, the cytotoxicity call was “inactive”.

For the compound `C[C@H](CO)N1C[C@H](C)[C@@H](CN(C)C(=O)Nc2ccccc2)OCCCC[C@H](C)Oc2ccc(NC(=O)C3CCCCC3)cc2C1=O`, the cytotoxicity call was “inactive”.

Consider `Cc1n[nH]c(=O)[nH]c1=O`, for which the cytotoxicity call was “inactive”.

As to `C[C@@H]1CCCCO[C@H](CN(C)C(=O)Nc2cccc3ccccc23)[C@H](C)CN([C@H](C)CO)C(=O)c2cc(NS(C)(=O)=O)ccc2O1`, the cytotoxicity call is “active”.

For `C[C@H]1CN([C@@H](C)CO)C(=O)c2cc(NS(=O)(=O)c3ccccc3)ccc2O[C@H]1CN(C)Cc1ccc(Oc2ccccc2)cc1`, the cytotoxicity call is “inactive”.

With `c1ccc2c(c1)Cn1nnnc1-2`, the cytotoxicity call was “inactive”.

With `C[C@@H]1CN([C@H](C)CO)C(=O)c2c(c3ccccc3n2C)-c2ccccc2CO[C@H]1CN(C)Cc1ccccc1`, the cytotoxicity call was “active”.

`C[C@@H]1CN([C@@H](C)CO)C(=O)c2cc(NC(=O)Nc3ccccc3)ccc2O[C@@H](C)CCCCO[C@@H]1CN(C)S(=O)(=O)c1ccc(Cl)cc1`: the cytotoxicity call is “inactive”.

For the compound `C[C@@H]1CN([C@H](C)CO)C(=O)c2cc(NC(=O)Nc3ccc4c(c3)OCO4)ccc2O[C@@H](C)CCCCO[C@@H]1CN(C)S(=O)(=O)c1ccc(Cl)cc1`, the cytotoxicity call was “inactive”.

In the case of `C[C@H](CO)N1C[C@H](C)[C@H](CN(C)Cc2ccncc2)Oc2ccc(NS(=O)(=O)c3cccs3)cc2C1=O`, the cytotoxicity call is “inactive”.

As for `C[C@@H]1CN([C@@H](C)CO)C(=O)c2cc(NS(=O)(=O)c3ccc(F)cc3)ccc2O[C@@H]1CN(C)C(=O)Nc1cccc2ccccc12`, the cytotoxicity call was “inactive”.

`C[C@H]1CCCCO[C@@H](CN(C)S(=O)(=O)c2ccccc2)[C@@H](C)CN([C@@H](C)CO)C(=O)c2cc(NC(=O)C3CCCCC3)ccc2O1`: the cytotoxicity call was “inactive”.

For the compound `Cc1noc(C)c1S(=O)(=O)Nc1ccc2c(c1)CC(=O)N([C@H](C)CO)C[C@@H](C)[C@@H](CN(C)C(=O)Nc1ccccc1)O2`, the cytotoxicity call was “inactive”.

Regarding `C[C@@H]1CN([C@H](C)CO)C(=O)c2cc(NC(=O)Nc3ccccc3)ccc2O[C@@H](C)CCCCO[C@@H]1CN(C)Cc1ccccc1`, the cytotoxicity call is “active”.

As to `COc1ccc(NC(=O)Nc2ccc3c(c2)C(=O)N([C@H](C)CO)C[C@@H](C)[C@H](CN(C)C(=O)NC2CCCCC2)OCCCC[C@@H](C)O3)cc1`, the cytotoxicity call was “inactive”.

With `C[C@@H]1CN([C@@H](C)CO)C(=O)c2cc(NC(=O)Nc3ccc4c(c3)OCO4)ccc2O[C@@H](C)CCCCO[C@H]1CN(C)Cc1ccncc1`, the cytotoxicity call was “inactive”.

`COC(=O)C1=C(C)NC(C)=C(C(=O)OC(C)(C)CN(C)CCC(c2ccccc2)c2ccccc2)[C@@H]1c1cccc([N+](=O)[O-])c1`: the cytotoxicity call is “inactive”.

Consider `C[C@@H]1CCCCO[C@H](CN(C)S(=O)(=O)c2cccs2)[C@@H](C)CN([C@H](C)CO)C(=O)c2cc(NS(=O)(=O)c3ccc(Cl)cc3)ccc2O1`, for which the cytotoxicity call is “inactive”.

As to `C[C@@H]1CCCCO[C@H](CN(C)CC2CCCCC2)[C@H](C)CN([C@H](C)CO)C(=O)c2cc(NC(=O)Nc3ccccc3)ccc2O1`, the cytotoxicity call was “active”.

As for `Cn1cnc(S(=O)(=O)N2C[C@@H](O)COC[C@H]3O[C@H](CC(=O)NC4Cc5ccccc5C4)CC[C@@H]32)c1`, the cytotoxicity call was “inactive”.

On to `C[C@@H]1CN([C@@H](C)CO)C(=O)Cc2cc(NC(=O)Cc3ccccc3)ccc2O[C@H]1CN(C)Cc1ccc(C(F)(F)F)cc1`, for which the cytotoxicity call was “inactive”.

On to `CCCC(=O)Nc1ccc2c(c1)OC[C@@H](C)N(S(=O)(=O)c1cn(C)cn1)C[C@@H](C)[C@H](OC)CN(C)C2=O`, for which the cytotoxicity call was “inactive”.

Regarding `Cc1ccc(S(=O)(=O)N(C)C[C@@H]2Oc3ccc(NS(=O)(=O)c4ccccc4)cc3CC(=O)N([C@H](C)CO)C[C@H]2C)cc1`, the cytotoxicity call is “inactive”.

Consider `C[C@H](CO)N1C[C@H](C)[C@H](CN(C)S(=O)(=O)c2cn(C)cn2)Oc2c(NC(=O)C3CCCCC3)cccc2C1=O`, for which the cytotoxicity call was “inactive”.

As for `CCOC(=O)c1c(CN2CCN(CCOCCO)CC2)n(-c2ccccc2)c2cc(Br)c(O)cc12`, the cytotoxicity call was “active”.

Consider `Cc1ccc(S(=O)(=O)Nc2ccc3c(c2)C(=O)N([C@@H](C)CO)C[C@H](C)[C@@H](CN(C)C(=O)Nc2cccc4ccccc24)OCCCC[C@@H](C)O3)cc1`, for which the cytotoxicity call was “inactive”.

For the compound `Cc1ccc(S(=O)(=O)Nc2ccc3c(c2)C(=O)N([C@@H](C)CO)C[C@@H](C)[C@@H](CN(C)CC2CCCCC2)OCCCC[C@H](C)O3)cc1`, the cytotoxicity call is “inactive”.

Regarding `C[C@H](CO)N1C[C@H](C)[C@H](CN(C)S(C)(=O)=O)Oc2ccc(NS(=O)(=O)c3cccs3)cc2CC1=O`, the cytotoxicity call is “inactive”.

In the case of `C/C(=N\N)c1c(C)cc(C)[nH]c1=O`, the cytotoxicity call was “inactive”.

In the case of `COc1ccc(NC(=O)Nc2ccc3c(c2)C(=O)N([C@@H](C)CO)C[C@H](C)[C@H](CN(C)Cc2ccc(Cl)c(Cl)c2)O3)cc1`, the cytotoxicity call was “active”.

For the compound `O=C(C[C@@H]1C=C[C@@H](NC(=O)c2cccnc2)[C@H](CO)O1)NCCN1CCCCC1`, the cytotoxicity call is “inactive”.

Take `COC(=O)[C@@H]1[C@@H](CO)[C@@H]2Cn3c(cccc3=O)[C@@H]2N1C(=O)C1CC1`: the cytotoxicity call was “inactive”.

In the case of `C[C@@H]1CCCCO[C@@H](CN(C)C(=O)Nc2ccc3c(c2)OCO3)[C@@H](C)CN([C@H](C)CO)C(=O)c2cc(NC(=O)Nc3cccc4ccccc34)ccc2O1`, the cytotoxicity call was “inactive”.

With `COc1cccc(S(=O)(=O)N[C@H]2CC[C@@H](CC(=O)NC3CCC3)O[C@H]2CO)c1`, the cytotoxicity call is “inactive”.

For the compound `C[C@@H]1CN([C@H](C)CO)C(=O)Cc2cc(NS(C)(=O)=O)ccc2O[C@@H]1CN(C)Cc1ccc(C(F)(F)F)cc1`, the cytotoxicity call is “inactive”.

For the compound `Cc1noc(C)c1S(=O)(=O)Nc1ccc2c(c1)C(=O)N([C@@H](C)CO)C[C@H](C)[C@@H](CN(C)CC1CCCCC1)OCCCC[C@@H](C)O2`, the cytotoxicity call was “inactive”.

As to `C[C@@H]1CN([C@H](C)CO)C(=O)c2cc(NC(=O)Cn3cnnn3)ccc2O[C@H]1CN(C)S(=O)(=O)c1cn(C)cn1`, the cytotoxicity call was “inactive”.

As for `CO[C@@H]1CN(C)C(=O)c2ccc(NC(=O)C3CC3)cc2OC[C@H](C)N(C(=O)C2CCOCC2)C[C@H]1C`, the cytotoxicity call was “inactive”.

Regarding `C[C@@H]1CCCCO[C@@H](CN(C)S(C)(=O)=O)[C@@H](C)CN([C@H](C)CO)C(=O)c2cc(NS(C)(=O)=O)ccc2O1`, the cytotoxicity call is “inactive”.

With `C[C@@H]1CN([C@H](C)CO)C(=O)c2cccc(NC(=O)C3CC3)c2O[C@@H]1CN(C)S(=O)(=O)c1ccc(F)cc1`, the cytotoxicity call was “inactive”.

For `C[C@@H]1CN([C@@H](C)CO)C(=O)c2cc(NC(=O)C3CC3)ccc2O[C@@H]1CN(C)S(=O)(=O)c1cccs1`, the cytotoxicity call is “inactive”.

`C[C@H](CO)N1C[C@H](C)[C@H](CN(C)C(=O)Nc2ccccc2)OCCCC[C@H](C)Oc2ccc(NC(=O)Nc3ccc4c(c3)OCO4)cc2C1=O`: the cytotoxicity call was “inactive”.

As to `C[C@@H]1CN([C@H](C)CO)C(=O)c2cccc(NC(=O)c3ccncc3)c2O[C@@H]1CN(C)Cc1ccc2c(c1)OCO2`, the cytotoxicity call is “inactive”.

For the compound `COc1ccc(S(=O)(=O)Nc2ccc3c(c2)C(=O)N([C@H](C)CO)C[C@@H](C)[C@@H](CN(C)Cc2ccc(Cl)c(Cl)c2)OCCCC[C@H](C)O3)cc1`, the cytotoxicity call is “inactive”.

On to `C[C@H](CO)N1C[C@H](C)[C@@H](CN(C)C(=O)Nc2ccc(C(F)(F)F)cc2)Oc2ccc(NC(=O)Cc3ccccc3)cc2C1=O`, for which the cytotoxicity call was “inactive”.

`C[C@@H]1CCCCO[C@@H](CN(C)C(=O)Nc2ccccc2)[C@H](C)CN([C@H](C)CO)C(=O)c2cc(NS(=O)(=O)c3ccc(F)cc3)ccc2O1`: the cytotoxicity call is “active”.

For the compound `C[C@@H]1CCCCO[C@@H](CN(C)S(=O)(=O)c2cn(C)cn2)[C@@H](C)CN([C@H](C)CO)C(=O)c2cc(NC(=O)c3ccncc3)ccc2O1`, the cytotoxicity call was “inactive”.

`C[C@H]1CN([C@@H](C)CO)C(=O)c2cc(C#Cc3ccccc3)cnc2O[C@H]1CN(C)C(=O)CCN1CCCCC1`: the cytotoxicity call was “active”.

Consider `C[C@@H]1CN([C@@H](C)CO)C(=O)Cc2cc(NC(=O)NC3CCCCC3)ccc2O[C@H]1CN(C)Cc1ccc(-c2ccccc2)cc1`, for which the cytotoxicity call was “inactive”.

For the compound `COC(=O)N/N=C/c1ccc([N+](=O)[O-])o1`, the cytotoxicity call was “inactive”.

Consider `O=C(C[C@H]1CC[C@H]2[C@@H](COC[C@@H](O)CN2S(=O)(=O)c2ccccc2)O1)NCCN1CCCCC1`, for which the cytotoxicity call was “inactive”.

On to `C[C@H](CO)N1C[C@H](C)[C@H](CN(C)Cc2ccc(Oc3ccccc3)cc2)Oc2c(NC(=O)C3CCCCC3)cccc2C1=O`, for which the cytotoxicity call was “inactive”.

`C[C@H]1CN([C@@H](C)CO)C(=O)c2ccccc2-c2ccccc2CO[C@@H]1CN(C)Cc1ccc(Cl)c(Cl)c1`: the cytotoxicity call was “inactive”.

For the compound `C[C@H](CO)N1C[C@H](C)[C@@H](CN(C)C(=O)Cc2ccncc2)Oc2cc(-c3cncnc3)ccc2S1(=O)=O`, the cytotoxicity call is “inactive”.

`C[C@@H]1CN([C@@H](C)CO)C(=O)Cc2cc(NC(=O)Cc3ccccc3)ccc2O[C@@H]1CN(C)S(=O)(=O)c1cccs1`: the cytotoxicity call is “active”.

As to `C[C@H](CO)N1C[C@H](C)[C@@H](CN(C)Cc2ccccc2)Oc2ccc(NC(=O)CCCCCC(=O)Nc3ccccc3N)cc2C1=O`, the cytotoxicity call is “inactive”.

With `COc1ccc(/C=C/CN(C/C=C/c2ccc(OC)cc2)CCCNS(=O)(=O)c2cccc3cnccc23)cc1`, the cytotoxicity call is “inactive”.

Consider `C[C@H](CO)N1C[C@H](C)[C@@H](CN(C)Cc2cccc(F)c2)OCc2ccccc2-c2c(n(C)c3ccccc23)C1=O`, for which the cytotoxicity call is “inactive”.

As for `C[C@H]1CN([C@@H](C)CO)C(=O)c2cc(NC(=O)CCN3CCOCC3)ccc2O[C@@H]1CN(C)C(=O)Nc1ccc(F)cc1`, the cytotoxicity call is “inactive”.

For `C[C@@H]1CN([C@H](C)CO)C(=O)Cc2cc(NC(=O)Nc3ccc(C(F)(F)F)cc3)ccc2O[C@H]1CN(C)Cc1ccccc1`, the cytotoxicity call is “active”.

For the compound `COCC#Cc1ccc([C@H]2[C@H]3CN(C(=O)CN4CCOCC4)CC(=O)N3[C@H]2CO)cc1`, the cytotoxicity call was “inactive”.
